Results on four compounds are retold here after PubChem BioAssay (NCATS).

Several values for one entry are separate records, joined by “and”; a condition that tells them apart may be missing. Equal entries are not always repeated. Results filed as inconclusive are left out. The source holds several records for some structures; these can differ, active in one and inactive in another. Activity calls are given as the source filed them. Unless noted, calls follow the shape of the dose curve; as a rule, active = well fitted curve in the direction sought with a large enough effect; inconclusive = small, poorly fitted or top-dose-only effect, or another doubt; inactive = no such curve, though single readings can be large; an effect the other way counts as inactive or inconclusive. Where only a bound is given, the exact number is not on record here.

Test [1] can be described thus: Cell Viability - HepG2 (AID 433; calls by dose curve;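 also: potency is read from the fitted curve at half-maximal effect; cells exposed to compound for 40 hours; potency for ATP loss meaning cytotoxicity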). The settings on record: qHTS. An outline of the steps: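 Read-out is luciferase-based quantitation of cellular ATP as a measure of viable HepG2 cells after 40 h treatment at 37 °C. Signal decrease is scaled between DMSO-only and 100 uM tamoxifen controls, with AC50 fitted by the Hill equation.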
Test [2] can be described thus: Cellular Toxicity (caspase-3) SK-N-SH (AID 661).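 Also: cells exposed to compound for 16 hours; 0% = DMSO basal and 100% = 10 µM staurosporine.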 The settings on record: SK-N-SH caspase-3 activation, qHTS, DMSO as zero, staurosporine as full; series mostly up to 91.7 µM. In a few lines: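 Cells were seeded and incubated 5 hr at 37 °C, dosed with compound over a concentration range for 16 hr, then given Caspase-Glo 3/7 reagent for 1 hr at room temperature before luminescence reading.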
On the technique in general: Quantitative high-throughput screening tests each substance at several concentrations.

The nature of test [3]: Cell Viability - LYMP2-013 (AID 970).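 Also: cells exposed to compound for 24 h at 37 °C; nearly all actives have a fitted effect of over 55% in size.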 Also: potency is read from the fitted curve at half-maximal effect. The settings on record: LYMP2-013 lymphoblastoid cells viability; series mostly up to 92.2 µM. An outline of the steps:
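Cytotoxicity is scored as a concentration-dependent drop in intracellular ATP in human lymphoblastoid cells after 24 hr compound exposure at 37 C. ATP is quantified by luciferase luminescence, and AC50 values come from Hill-equation modeling.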

Test [4] is described as follows: Cell Viability - LYMP2-002 (AID 977).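 Also: compound exposure lasted 24 h at 37 °C.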 Also: potency is read from the fitted curve at half-maximal effect. Particulars: LYMP2-002 lymphoblastoid cell viability, qHTS; series mostly up to 92.2 µM. An outline of the steps:
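In this qHTS viability screen, 2500 human lymphoblastoid cells per well receive compound for 24 hr at 37 C, and luciferase-based ATP luminescence gives the viability signal. Tetraoctylammonium bromide serves as positive control.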

A short description of test [5]: Cell Viability - LYMP2-006 (AID 978).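 Also: cells exposed to compound for 24 hours; nearly all actives have a fitted effect of over 60% in size.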 Also: potency is read from the fitted curve at half-maximal effect. The settings on record: LYMP2-006 lymphoblastoid cell viability, qHTS; series mostly up to 92.2 µM. In a few lines:
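Cells are seeded at 2500 per well and rested 5 hr at 37 C. Compounds are added across a concentration series for 24 hr at 37 C, after which ATP is quantified by luciferase luminescence.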

Test [6] is described as follows: Cell Viability - LYMP2-010 (AID 981).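 Also: cells exposed to compound for 24 hours at 37 °C; nearly all actives have a fitted effect of over 55% in size.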 Also: potency is read from the fitted curve at half-maximal effect. Particulars: LYMP2-010 lymphoblastoid cell viability, qHTS; series mostly up to 92.2 µM. An outline of the steps:
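Steps: seed 2500 LYMP2-010 cells per well; incubate 5 hr at 37 C; add compound; incubate 24 hr at 37 C; add CellTiter-Glo, wait 30 min at room temperature; read luminescence. Concentration-response fitted to Hill equation for AC50.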

A short description of test [7]: Cell Viability - LYMP2-020 (AID 986).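 Also: cells exposed to compound for 24 h at 37 °C; nearly all actives have a fitted effect of over 55% in size.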 Also: potency is read from the fitted curve at half-maximal effect. The settings on record: series mostly up to 92.2 µM. In a few lines: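 Seed 2500 cells per well and incubate 5 hr at 37 C. Add compounds at a concentration series and incubate 24 hr at 37 C. Add CellTiter-Glo, wait 30 min at RT, read luminescence, and fit a Hill curve for AC50.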
Test [8] is described as follows: Cell Viability - LYMP2-022 (AID 987). Also: nearly all actives have a fitted effect of over 55% in size. Also: potency is read from the fitted curve at half-maximal effect. Particulars: LYMP2-022 lymphoblastoid cell viability; series mostly up to 92.2 µM. In a few lines: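 Cells were seeded at 2500 per well, rested 5 hr at 37 C, and treated with titrated compounds for 24 hr at 37 C. Cellular ATP was then quantified by luciferase luminescence, and AC50 values were derived from Hill-modelled concentration-response curves.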

The nature of test [9]: Cell Viability - LYMP2-024 (AID 988). Also: nearly all actives have a fitted effect of over 60% in size. Also: potency is read from the fitted curve at half-maximal effect. The settings on record: LYMP2-024 lymphoblastoid cell viability; series mostly up to 92.2 µM. An outline of the steps:
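qHTS cytotoxicity, human lymphoblastoid line, complete medium; 24 h cpd treatment, 37 C; CellTiter-Glo ATP luminescence readout; tetraoctylammonium bromide positive control; AC50 via Hill fit.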

Test [10] addresses Voltage-gated inwardly rectifying potassium channel KCNH2 (Homo sapiens) (UniProt Q12809). Briefly: qHTS Assay for Small Molecule Inhibitors of the Human hERG Channel Activity (AID 588834).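 Also: lower thallium flux fluorescence means stronger hERG block; nearly all actives have a fitted effect of over 50% in size.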 Also: potency is read from the fitted curve at half-maximal effect. Particulars: U2OS BacMam hERG, FluxOR thallium flux fluorescence; series mostly up to 92.2 µM. In a few lines: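 Step 1: BacMam hERG transduction of U2OS, 4 hrs RT. Step 2: overnight 37 °C, plate 2000 cells/well, 4 hr. Step 3: FluxOR load, compound 10 min, stimulate, read fluorescence.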

Test [11] addresses Peroxisome proliferator-activated receptor alpha (Homo sapiens) (UniProt Q07869). The test can be described thus: qHTS assay for small molecule agonists of the peroxisome proliferator-activated receptor alpha (PPARalpha) signaling pathway (AID 651778). Also: % of control where 0% means no effect. Particulars: PathHunter PPARalpha complementation, chemiluminescence, 6 h; max response: stronger effect = higher value. In a few lines:
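Cells plated at 2,000/well and held overnight at 37 C, 5% CO2, then compound added by pin tool for 6 hr; after PathHunter detection reagent and 60 min at room temperature, chemiluminescence from enzyme complementation was read.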

The target of test [12] is Nuclear receptor ROR-gamma (Homo sapiens) (UniProt P51449). The test can be described thus: qHTS assay for small molecule antagonists of the retinoid-related orphan receptor gamma (ROR-gamma) signaling pathway (AID 651802). Also: nearly all actives have a fitted effect of over 60% in size. Also: potency is read from the fitted curve at half-maximal effect. The settings on record: ROR-gamma antagonist cell reporter assay; series mostly up to 92.2 µM. An outline of the steps:
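Steps: cells dispensed; compound or DMSO transferred by pin tool; doxycycline added to induce the ROR response element-driven luciferase; plates held 16hr at 37C; ONE-Glo added and luminescence measured.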

The nature of test [13]: qHTS assay for small molecule antagonists of the retinoid-related orphan receptor gamma (ROR-gamma) signaling pathway - cell viability counter screen (AID 720652; active = well fitted curve in the direction sought with a large enough effect in the repeat runs; an effect the other way counts as inactive or inconclusive;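 also: compound exposure lasted 16 hr before ATP read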; also: potency is read from the fitted curve at half-maximal effect). Particulars: RORgamma reporter cell line viability counter screen; series mostly up to 92.2 µM. In a few lines:
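Steps: seed CHO cells bearing TET-inducible ROR and ROR response element-luciferase; rest 5 hr at 37 C; add compound, then doxycycline; incubate 16 hr; add CellTiter-Glo and read luminescence as ATP-based viability.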

The nature of test [14]: qHTS assay for cell viability of HEK293 cells (AID 743288). Also: % is scaled to controls: 0 for no effect and ±100 for the full control effect; nearly all actives have a fitted effect of over 50% in size. Particulars: ATP luminescence (CellTiter-Glo), 18 h; max response: stronger effect = lower value. In a few lines:
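Viable-cell counts were inferred from luciferase-based ATP content in HEK293 cells seeded at 2,000/well, pre-incubated ≥5 h, then dosed with DMSO-solubilised compounds for 18 h at 37 C.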

Test [15] can be described thus: qHTS assay for cell viability of the p53RE-bla HCT-116 cell line (AID 743292). Also: nearly all actives have a fitted effect of over 55% in size. Also: potency is read from the fitted curve at half-maximal effect. Particulars: p53RE-bla HCT-116 viability, ATP luminescence, 16 h; series mostly up to 95 µM. In a few lines: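 ATP-based luminescence, 16 h compound exposure at 37 C, p53RE-bla HCT-116 cells at 4,000/well.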
The nature of test [16]: MultiTox-Fluor Cytotoxicity Assay - LYMP1-001 - Dead Cells (AID 946). Also: potency is read from the fitted curve at half-maximal effect. The settings on record: LYMP1-001 lymphoblastoid cells, dead-cell protease fluorescence; series mostly up to 92.2 µM. An outline of the steps:
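AC50 from Hill fit of concentration-response; data normalized to DMSO (basal) and 15 uM tetraoctylammonium bromide (100%). LYMP1-001 lymphoblastoid cells, 2500/well, 16 hr compound at 37 C; dead-cell protease fluorescence, Ex/Em 485/520.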

Test [17] is described as follows: MultiTox-Fluor Cytotoxicity Assay - LYMP1-001 - Live Cells (AID 947). Also: potency is read from the fitted curve at half-maximal effect. Particulars: LYMP1-001 lymphoblastoid cells, live-cell protease fluorescence viability; series mostly up to 92.2 µM.
Test [18] is described as follows: MultiTox-Fluor Cytotoxicity Assay - LYMP1-002 - Dead Cells (AID 960). Also: nearly all actives have a fitted effect of over 60% in size. Also: potency is read from the fitted curve at half-maximal effect. Particulars: LYMP1-002 lymphoblastoid cells, dead-cell protease fluorescence; series mostly up to 46.1 µM. In a few lines:
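Cells were plated, rested 5 hr, then treated with compound dilution series for 16 hr at 37 C. After adding substrate reagent and 60 min at room temperature, dead-cell protease fluorescence gave concentration-response curves fitted by the Hill equation.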

Test [19] in a line: Cellular Toxicity (caspase-3) H-4-II-E (AID 663).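 Also: cells exposed to compound for 16 hr before readout.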 The settings on record: H-4-II-E rat hepatoma, scaled: DMSO 0%, 100 µM tamoxifen 100%; at 92.2 µM (top of the series). In a few lines: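 Caspase 3/7 activation measured in H-4-II-E cells in complete culture medium after 16 hr treatment at 37 °C, using luciferase-coupled substrate readout; AC50 values come from Hill-equation fits of normalized concentration-response data.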

Chain of Peroxisome proliferator-activated receptor alpha (Homo sapiens) (Q07869 whole entry, looked up): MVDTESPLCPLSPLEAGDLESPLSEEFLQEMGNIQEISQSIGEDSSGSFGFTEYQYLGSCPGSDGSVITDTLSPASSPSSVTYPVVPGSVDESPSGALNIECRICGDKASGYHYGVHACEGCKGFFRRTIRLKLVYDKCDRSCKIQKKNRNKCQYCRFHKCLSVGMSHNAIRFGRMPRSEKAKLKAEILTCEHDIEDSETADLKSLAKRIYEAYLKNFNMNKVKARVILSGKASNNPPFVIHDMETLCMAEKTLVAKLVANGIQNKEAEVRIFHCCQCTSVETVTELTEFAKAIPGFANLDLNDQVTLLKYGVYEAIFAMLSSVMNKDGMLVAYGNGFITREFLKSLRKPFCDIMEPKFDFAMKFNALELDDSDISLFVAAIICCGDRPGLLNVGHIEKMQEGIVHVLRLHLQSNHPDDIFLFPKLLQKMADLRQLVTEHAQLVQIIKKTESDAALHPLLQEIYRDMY
Chain of Nuclear receptor ROR-gamma (Homo sapiens) (P51449 whole entry, looked up): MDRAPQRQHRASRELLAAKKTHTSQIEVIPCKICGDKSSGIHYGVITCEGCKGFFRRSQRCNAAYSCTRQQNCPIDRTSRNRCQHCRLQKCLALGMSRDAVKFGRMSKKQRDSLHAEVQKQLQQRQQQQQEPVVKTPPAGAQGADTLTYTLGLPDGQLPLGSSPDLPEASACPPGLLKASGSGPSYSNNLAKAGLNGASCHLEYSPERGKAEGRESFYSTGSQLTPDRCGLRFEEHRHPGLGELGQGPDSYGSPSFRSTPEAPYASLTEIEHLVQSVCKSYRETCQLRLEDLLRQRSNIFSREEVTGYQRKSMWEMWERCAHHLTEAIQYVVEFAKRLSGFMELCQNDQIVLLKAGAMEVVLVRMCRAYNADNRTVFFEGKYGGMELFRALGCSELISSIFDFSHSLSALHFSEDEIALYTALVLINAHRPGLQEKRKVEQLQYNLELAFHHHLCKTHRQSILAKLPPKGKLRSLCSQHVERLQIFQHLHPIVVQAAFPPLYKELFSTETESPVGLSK
Chain of Voltage-gated inwardly rectifying potassium channel KCNH2 (Homo sapiens) (Q12809 whole entry, looked up): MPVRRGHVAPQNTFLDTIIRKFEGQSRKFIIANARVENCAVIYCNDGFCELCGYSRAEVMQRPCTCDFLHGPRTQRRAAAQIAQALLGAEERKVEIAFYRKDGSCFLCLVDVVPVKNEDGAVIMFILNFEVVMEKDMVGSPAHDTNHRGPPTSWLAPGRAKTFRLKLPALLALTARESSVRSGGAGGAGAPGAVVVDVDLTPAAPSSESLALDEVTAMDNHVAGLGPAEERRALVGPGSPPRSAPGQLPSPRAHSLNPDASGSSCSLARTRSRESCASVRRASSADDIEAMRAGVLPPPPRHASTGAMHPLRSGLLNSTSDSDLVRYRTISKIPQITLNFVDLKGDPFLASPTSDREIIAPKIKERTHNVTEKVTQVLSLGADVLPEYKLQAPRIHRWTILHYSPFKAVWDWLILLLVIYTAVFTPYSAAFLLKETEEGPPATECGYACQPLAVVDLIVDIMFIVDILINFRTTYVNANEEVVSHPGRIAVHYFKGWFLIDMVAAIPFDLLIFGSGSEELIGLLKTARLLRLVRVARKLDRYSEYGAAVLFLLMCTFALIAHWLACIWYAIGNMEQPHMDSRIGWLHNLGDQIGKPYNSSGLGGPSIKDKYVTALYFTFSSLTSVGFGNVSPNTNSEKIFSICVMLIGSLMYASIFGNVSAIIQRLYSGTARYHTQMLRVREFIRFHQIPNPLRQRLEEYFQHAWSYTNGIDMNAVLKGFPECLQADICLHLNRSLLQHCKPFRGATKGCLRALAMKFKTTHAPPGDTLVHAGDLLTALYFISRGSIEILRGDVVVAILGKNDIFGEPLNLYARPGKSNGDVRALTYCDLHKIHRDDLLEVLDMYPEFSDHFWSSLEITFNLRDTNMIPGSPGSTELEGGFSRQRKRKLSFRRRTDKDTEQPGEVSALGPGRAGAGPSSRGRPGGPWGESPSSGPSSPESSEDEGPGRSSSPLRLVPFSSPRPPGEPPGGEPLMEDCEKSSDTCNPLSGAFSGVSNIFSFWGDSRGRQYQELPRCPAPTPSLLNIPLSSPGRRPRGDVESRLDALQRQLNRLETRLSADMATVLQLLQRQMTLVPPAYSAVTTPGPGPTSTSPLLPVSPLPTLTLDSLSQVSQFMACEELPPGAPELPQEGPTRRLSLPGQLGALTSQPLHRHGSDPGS

Turning to `CC(C)CC(C)Nc1ccc(Nc2ccccc2)cc1` (stereo not given), the Potency in [1] was > 92 µM (inactive); in [3], 50.1 µM (active); in test [4], 39.8 µM (active); in test [5], 39.8 µM (active); in test [6], 39.8 µM (active); in [7], 39.8 µM (active). Moreover, the Potency in [8] was 31.6 µM (active); in [9], 25.1 µM (active); in test [10], 20 µM (active); in [12], 37.6 µM (active); in test [13] it was 59.6 µM (active). Further, in test [2], the compound was classed as inactive. The max response in test [11] was -7.88% (inactive); in test [14], -21.7% (inactive). In test [15], the Potency result was “inactive”.
On to `O=C1C2(Cl)C3(Cl)C4(Cl)C(Cl)(Cl)C5(Cl)C3(Cl)C1(Cl)C5(Cl)C24Cl` (stereo not given), for which the Potency in test [1] is 31.3 µM (active) and 59.3 µM (active); in test [16], 31.6 µM (active); in test [17] it was 39.8 µM (active) and 50.1 µM (active); in test [18] it was 20 µM (active) and 15.8 µM (active); in test [5] it was 39.8 µM (active) and inactive; in test [10], 17.8 µM (active) and 28.2 µM (active). In addition, the Potency in test [12] was 9.44 µM (active) and 10.6 µM (active); in test [13] it was 26.6 µM (active) and 29.8 µM (active). Besides, in [2], the result was inactive. Also, the Potency result in test [7] and in [9] was “inactive” in each case. Moreover, the max response in [11] was 6.14% (inactive) and 11.6% (inactive) and 6.69% (inactive); in test [14], -22.6% (inactive) and -16.2% (inactive).
As to `O=C(O)C1C(C(=O)O)C2(Cl)C(Cl)=C(Cl)C1(Cl)C2(Cl)Cl` (stereo not given), the Potency in [1] is > 92 µM (inactive). For the same compound, the call in test [2] was inactive. Moreover, in test [19], the caspase-3 activation was -0.161% (inactive). Moreover, the Potency entry in [16], in [17], in [18], in test [3], in test [4] and in [5] was “inactive” throughout. Besides, the Potency entry in test [6], in test [7], in test [8], in test [9], in [10] and in test [12] was “inactive” throughout. In addition, the Potency entry in test [13] and in [15] was “inactive” each time. Also, the max response in test [11] was 10.1% (inactive); in test [14], 0.0125% (inactive).
Consider `N#CC(Cl)Cl`, for which the caspase-3 activation in test [19] is 0.178% (inactive). For the same compound, the Potency entry in [16], in [17], in test [18] and in test [10] was “inactive” each time. Also, the Potency is 20 µM (active) in test [3]; 12.6 µM (active) in test [4]; 12.6 µM (active) in [5]; 10 µM (active) in test [7]; 33.5 µM (active) in [12]; 21.1 µM (active) in test [13]. The Potency in test [15] is 44.7 µM (active). For the same compound, the max response in test [11] is -3.95% (inactive).
